The text below walks through data of paper PMC7862700, “An all-to-all approach to the identification of sequence-specific readers for epigenetic DNA modifications on cytosine”.

Common to all, as to experiment: DAPPL (digital affinity profiling via proximity ligation, sequencing); 10 mM Tris-HCl pH 7.5, 50 mM NaCl, 1 mM DTT, 4% glycerol, room temperature, 30 min; GST-TFs on glutathione beads, 16-mer random dsDNA library, 0.1% formaldehyde crosslink after washing; high values mean tight binding
What all share (settings): protein: recombinant; tags: N-terminal GST; dsDNA, one strand shown

For one assay, the target named is T1, FLI1 (Homo sapiens, UniProt Q01543 1-452).
T1 sequence: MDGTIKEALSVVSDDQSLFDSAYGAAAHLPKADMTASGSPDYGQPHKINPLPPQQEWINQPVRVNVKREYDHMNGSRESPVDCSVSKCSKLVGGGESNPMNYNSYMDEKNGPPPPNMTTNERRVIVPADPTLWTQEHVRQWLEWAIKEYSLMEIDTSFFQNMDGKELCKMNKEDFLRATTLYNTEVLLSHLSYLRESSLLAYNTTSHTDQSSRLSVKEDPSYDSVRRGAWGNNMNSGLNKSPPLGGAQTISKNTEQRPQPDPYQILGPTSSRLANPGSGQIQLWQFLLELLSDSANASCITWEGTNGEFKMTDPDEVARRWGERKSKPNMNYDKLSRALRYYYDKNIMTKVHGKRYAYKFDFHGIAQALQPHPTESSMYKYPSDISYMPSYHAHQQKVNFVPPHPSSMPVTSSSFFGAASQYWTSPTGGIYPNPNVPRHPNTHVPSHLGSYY
The method, boiled down: (§1)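 A tag-only sample was pooled with DNA-barcoded human transcription factors that had been expressed in yeast as GST fusions and captured on glutathione beads. The pools were incubated for 30 min at room temperature with 200 nmole of a random double-stranded 16-mer DNA library in Tris/NaCl/DTT/glycerol buffer, then washed, crosslinked with 0.1% formaldehyde, proximity-ligated (BsaI/T4 ligase, 1 h, 37 °C), PCR-amplified and sequenced on an Illumina NextSeq500. Binding signal is each hexamer's read frequency for a factor divided by its frequency for the tag-only sample.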

For another assay, the target named is T2, ELK1 (Homo sapiens, UniProt P19419 1-428).
T2 sequence: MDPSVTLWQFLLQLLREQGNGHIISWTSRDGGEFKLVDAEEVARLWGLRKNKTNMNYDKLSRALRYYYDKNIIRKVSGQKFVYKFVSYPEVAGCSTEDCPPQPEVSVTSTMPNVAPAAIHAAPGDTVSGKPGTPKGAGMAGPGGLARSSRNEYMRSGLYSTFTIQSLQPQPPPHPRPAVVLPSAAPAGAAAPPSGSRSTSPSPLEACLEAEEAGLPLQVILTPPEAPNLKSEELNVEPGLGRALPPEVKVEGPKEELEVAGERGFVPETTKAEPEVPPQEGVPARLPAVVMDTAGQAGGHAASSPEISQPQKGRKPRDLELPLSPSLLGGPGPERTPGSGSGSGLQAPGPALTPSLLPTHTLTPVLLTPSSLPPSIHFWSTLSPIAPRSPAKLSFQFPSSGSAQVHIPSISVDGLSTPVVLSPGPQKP
The method, boiled down: as §1

Another assay has as its target T3, GABPA (Homo sapiens, UniProt Q06546 1-454).
T3 sequence: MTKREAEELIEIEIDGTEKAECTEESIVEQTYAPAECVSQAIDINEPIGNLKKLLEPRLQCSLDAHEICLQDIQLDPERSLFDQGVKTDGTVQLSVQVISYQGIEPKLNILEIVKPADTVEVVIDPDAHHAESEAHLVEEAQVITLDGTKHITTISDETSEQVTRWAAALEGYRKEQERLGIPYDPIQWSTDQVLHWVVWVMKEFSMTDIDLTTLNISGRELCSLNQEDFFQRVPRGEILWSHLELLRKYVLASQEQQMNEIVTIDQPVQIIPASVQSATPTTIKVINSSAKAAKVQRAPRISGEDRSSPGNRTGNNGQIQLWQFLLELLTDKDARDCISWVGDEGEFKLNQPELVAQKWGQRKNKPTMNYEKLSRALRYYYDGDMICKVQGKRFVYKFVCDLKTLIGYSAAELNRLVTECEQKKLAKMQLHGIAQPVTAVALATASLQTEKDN
The method, boiled down:
as §1

Another assay addresses T4, ERG (Homo sapiens, UniProt P11308 1-479).
T4 sequence: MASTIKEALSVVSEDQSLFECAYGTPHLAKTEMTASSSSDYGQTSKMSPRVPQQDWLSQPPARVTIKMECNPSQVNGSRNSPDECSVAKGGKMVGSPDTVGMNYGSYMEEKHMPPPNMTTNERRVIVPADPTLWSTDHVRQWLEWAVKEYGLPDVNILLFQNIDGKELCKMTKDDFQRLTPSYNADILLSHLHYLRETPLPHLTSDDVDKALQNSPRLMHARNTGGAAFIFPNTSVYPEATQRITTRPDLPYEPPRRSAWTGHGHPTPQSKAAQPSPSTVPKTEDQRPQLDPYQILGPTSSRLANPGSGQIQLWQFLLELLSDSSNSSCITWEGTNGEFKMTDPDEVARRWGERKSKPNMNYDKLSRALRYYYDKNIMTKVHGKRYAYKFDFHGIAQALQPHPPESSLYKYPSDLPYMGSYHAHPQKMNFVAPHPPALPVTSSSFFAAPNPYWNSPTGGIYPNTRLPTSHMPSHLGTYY
The procedure, abridged: as §1

The target in another assay is ELF1 (Homo sapiens, UniProt P32519 1-619). The method, boiled down:
as §1

A further assay has as its target T5, EHF (Homo sapiens, UniProt Q9NZC4 1-300).
T5 sequence: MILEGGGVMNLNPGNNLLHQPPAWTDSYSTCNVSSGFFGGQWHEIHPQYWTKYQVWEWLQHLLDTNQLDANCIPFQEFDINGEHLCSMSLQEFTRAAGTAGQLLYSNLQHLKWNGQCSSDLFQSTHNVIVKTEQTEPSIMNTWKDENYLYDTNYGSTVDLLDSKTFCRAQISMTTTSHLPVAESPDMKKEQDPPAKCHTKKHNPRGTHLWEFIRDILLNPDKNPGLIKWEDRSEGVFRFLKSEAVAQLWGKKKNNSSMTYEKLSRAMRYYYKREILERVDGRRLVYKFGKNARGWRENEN
The method, boiled down: as §1

For another assay, the target named is SPI1 (Homo sapiens, UniProt P17947 1-270). The procedure, abridged:
as §1

The target in a further assay is SPIB (Homo sapiens, UniProt Q01892 1-262). The procedure, abridged:
as §1

For a further assay, the target named is T6, ELK3 (Homo sapiens, UniProt P41970 1-407).
T6 sequence: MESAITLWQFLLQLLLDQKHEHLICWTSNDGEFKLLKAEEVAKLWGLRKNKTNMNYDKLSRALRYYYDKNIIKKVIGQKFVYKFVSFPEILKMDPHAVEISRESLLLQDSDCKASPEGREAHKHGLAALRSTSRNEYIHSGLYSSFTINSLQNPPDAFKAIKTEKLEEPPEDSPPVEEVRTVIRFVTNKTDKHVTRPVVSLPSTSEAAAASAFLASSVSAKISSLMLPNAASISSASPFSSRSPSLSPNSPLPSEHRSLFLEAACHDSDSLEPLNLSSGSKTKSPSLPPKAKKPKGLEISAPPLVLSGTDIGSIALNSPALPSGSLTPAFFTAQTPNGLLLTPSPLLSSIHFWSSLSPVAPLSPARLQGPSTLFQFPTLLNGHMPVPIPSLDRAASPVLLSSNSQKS
The procedure, abridged:
as §1

The target in a further assay is T7, FEV (Homo sapiens, UniProt Q99581 1-238).
T7 sequence: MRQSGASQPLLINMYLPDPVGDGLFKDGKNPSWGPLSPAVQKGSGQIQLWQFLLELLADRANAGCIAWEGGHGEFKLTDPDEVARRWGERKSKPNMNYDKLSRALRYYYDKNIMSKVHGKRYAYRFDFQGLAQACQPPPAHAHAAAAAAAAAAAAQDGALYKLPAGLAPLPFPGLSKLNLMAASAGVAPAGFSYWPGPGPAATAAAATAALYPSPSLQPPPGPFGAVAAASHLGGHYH
The procedure, abridged:
as §1

The target in the next assay is ETV5 (Homo sapiens, UniProt P41161 1-510). The procedure, abridged:
as §1

Another assay deals with T8, SPIC (Homo sapiens, UniProt Q8N5J4 1-248).
T8 sequence: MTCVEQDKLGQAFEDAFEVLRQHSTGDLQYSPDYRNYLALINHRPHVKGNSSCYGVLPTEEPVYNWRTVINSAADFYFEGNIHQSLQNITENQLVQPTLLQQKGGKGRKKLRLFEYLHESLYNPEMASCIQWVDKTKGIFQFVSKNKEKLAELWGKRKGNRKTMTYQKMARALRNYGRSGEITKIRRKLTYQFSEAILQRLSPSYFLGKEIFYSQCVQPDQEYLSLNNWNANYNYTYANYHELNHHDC
The procedure, abridged:
as §1

Another assay has as its target ELF4 (Homo sapiens, UniProt Q99607 1-663). The procedure, abridged: as §1
The next assay deals with T9, ELK4 (Homo sapiens, UniProt P28324-2 1-405).
T9 sequence: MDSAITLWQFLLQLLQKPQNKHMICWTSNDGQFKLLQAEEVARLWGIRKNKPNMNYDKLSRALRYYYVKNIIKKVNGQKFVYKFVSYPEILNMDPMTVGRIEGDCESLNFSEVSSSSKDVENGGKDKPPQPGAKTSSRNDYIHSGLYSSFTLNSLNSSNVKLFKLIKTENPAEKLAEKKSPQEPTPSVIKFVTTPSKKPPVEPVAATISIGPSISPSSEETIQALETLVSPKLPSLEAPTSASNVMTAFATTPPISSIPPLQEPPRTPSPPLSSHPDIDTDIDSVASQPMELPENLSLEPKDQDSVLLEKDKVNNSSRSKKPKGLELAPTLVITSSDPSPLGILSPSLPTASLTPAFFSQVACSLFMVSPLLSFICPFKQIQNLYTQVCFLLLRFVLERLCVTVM
The method, boiled down:
as §1

The target in the next assay is T10, ETV2 (Homo sapiens, UniProt O00321 1-342).
T10 sequence: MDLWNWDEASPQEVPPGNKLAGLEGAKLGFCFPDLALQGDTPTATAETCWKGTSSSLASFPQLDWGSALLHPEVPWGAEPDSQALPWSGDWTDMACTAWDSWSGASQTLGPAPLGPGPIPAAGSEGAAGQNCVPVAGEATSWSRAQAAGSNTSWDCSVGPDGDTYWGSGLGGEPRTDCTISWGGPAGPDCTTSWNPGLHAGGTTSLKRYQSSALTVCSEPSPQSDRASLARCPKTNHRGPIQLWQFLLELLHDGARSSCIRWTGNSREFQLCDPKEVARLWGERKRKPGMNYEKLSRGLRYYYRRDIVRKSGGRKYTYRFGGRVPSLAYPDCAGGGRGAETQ
The method, boiled down:
as §1

Another assay concerns the target T11, ELF3 (Homo sapiens, UniProt P78545 1-371).
T11 sequence: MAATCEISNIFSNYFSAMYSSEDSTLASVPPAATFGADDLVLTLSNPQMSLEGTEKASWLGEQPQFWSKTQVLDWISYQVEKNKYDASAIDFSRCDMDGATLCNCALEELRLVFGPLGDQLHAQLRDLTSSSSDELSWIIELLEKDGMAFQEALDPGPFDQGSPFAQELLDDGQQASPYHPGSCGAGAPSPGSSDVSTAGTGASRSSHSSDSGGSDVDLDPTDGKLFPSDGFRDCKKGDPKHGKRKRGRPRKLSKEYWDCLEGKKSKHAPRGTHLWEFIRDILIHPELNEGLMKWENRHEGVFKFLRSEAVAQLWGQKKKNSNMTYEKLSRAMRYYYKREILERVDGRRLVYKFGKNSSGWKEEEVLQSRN
The method, boiled down:
as §1

Another assay concerns the target ETV1 (Homo sapiens, UniProt P50549 1-477). The procedure, abridged: as §1

Chain of ETV1 (P50549 whole entry): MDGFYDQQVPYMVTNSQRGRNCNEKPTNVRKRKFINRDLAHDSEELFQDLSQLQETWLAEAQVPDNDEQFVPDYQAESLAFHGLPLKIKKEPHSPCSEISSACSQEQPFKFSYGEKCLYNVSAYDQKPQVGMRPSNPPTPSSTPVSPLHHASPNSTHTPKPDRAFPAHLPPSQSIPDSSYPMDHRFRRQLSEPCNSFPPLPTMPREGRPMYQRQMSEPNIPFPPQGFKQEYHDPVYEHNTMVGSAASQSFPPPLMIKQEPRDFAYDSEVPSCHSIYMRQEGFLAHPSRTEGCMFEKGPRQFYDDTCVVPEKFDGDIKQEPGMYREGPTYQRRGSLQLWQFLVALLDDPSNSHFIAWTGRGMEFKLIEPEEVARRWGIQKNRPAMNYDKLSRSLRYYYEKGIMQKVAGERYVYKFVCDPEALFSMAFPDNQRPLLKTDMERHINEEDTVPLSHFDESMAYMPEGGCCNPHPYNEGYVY
Chain of SPIB (Q01892 whole entry): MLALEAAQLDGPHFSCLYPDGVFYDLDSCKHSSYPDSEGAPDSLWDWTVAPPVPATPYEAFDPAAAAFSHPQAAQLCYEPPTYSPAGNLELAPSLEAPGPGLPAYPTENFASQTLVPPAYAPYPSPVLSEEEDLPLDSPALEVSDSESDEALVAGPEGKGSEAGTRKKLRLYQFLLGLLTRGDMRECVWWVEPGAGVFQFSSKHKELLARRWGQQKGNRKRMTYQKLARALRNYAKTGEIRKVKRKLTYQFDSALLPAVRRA
Chain of ELF1 (P32519 whole entry): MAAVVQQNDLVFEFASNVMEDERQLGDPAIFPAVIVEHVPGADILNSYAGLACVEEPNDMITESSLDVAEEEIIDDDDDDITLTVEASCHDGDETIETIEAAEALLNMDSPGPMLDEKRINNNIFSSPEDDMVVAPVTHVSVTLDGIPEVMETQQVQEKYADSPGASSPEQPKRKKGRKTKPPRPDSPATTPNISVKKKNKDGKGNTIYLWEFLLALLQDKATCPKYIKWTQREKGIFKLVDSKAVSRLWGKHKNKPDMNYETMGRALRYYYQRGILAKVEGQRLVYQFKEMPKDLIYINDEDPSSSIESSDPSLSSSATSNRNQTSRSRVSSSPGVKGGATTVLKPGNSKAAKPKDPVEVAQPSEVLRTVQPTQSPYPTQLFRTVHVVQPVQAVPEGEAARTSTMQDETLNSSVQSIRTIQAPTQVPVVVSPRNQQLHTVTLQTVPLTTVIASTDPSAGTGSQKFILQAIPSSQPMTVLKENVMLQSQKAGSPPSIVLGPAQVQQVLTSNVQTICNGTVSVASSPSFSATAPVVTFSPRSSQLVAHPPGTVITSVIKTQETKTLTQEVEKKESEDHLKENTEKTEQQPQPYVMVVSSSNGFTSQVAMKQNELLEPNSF
Chain of ELF4 (Q99607 whole entry): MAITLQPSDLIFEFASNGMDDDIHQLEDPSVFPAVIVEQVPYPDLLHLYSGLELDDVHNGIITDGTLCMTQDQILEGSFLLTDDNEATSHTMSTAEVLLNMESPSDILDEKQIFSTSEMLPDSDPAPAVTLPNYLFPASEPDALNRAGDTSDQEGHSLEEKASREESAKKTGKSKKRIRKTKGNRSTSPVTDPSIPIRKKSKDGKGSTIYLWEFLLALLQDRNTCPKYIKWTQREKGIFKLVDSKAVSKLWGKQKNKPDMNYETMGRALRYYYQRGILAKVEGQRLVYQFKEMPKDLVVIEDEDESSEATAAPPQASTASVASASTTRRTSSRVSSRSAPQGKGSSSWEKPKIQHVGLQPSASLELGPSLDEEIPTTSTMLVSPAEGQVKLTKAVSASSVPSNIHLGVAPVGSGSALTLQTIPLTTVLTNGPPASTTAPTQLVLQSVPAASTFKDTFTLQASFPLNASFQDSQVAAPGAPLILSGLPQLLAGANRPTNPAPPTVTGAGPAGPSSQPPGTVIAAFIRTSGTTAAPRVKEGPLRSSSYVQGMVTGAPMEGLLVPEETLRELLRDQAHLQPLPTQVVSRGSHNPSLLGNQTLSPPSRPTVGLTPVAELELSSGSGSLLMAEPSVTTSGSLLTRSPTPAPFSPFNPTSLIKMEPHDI
Chain of ETV5 (P41161 whole entry): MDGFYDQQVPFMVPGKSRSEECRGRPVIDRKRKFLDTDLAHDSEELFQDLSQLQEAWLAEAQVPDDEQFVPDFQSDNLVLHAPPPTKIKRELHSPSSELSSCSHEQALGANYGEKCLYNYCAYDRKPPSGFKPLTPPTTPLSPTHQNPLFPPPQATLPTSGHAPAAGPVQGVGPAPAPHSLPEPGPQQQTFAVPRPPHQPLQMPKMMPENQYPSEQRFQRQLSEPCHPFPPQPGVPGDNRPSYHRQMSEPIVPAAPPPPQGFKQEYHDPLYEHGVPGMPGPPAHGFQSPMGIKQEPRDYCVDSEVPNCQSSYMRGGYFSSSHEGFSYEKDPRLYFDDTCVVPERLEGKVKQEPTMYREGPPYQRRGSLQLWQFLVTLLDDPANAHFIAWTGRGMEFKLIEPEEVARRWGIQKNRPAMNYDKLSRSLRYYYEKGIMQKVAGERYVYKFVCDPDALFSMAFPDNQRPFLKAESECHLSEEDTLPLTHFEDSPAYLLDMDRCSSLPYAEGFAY

On to ACAACA, for which the binding signal with FLI1 is 1.22 fold enrichment (6-mer frequency, TF over GST control); in the assay with ELK1 it was 1.24 fold enrichment (6-mer frequency, TF over GST control); with GABPA, 1.23 fold enrichment (6-mer frequency, TF over GST control); with ERG, 1.2 fold enrichment (6-mer frequency, TF over GST control); with ELF1, 1.29 fold enrichment (6-mer frequency, TF over GST control); with EHF, 1.24 fold enrichment (6-mer frequency, TF over GST control). The binding signal with SPI1 is 1.18 fold enrichment (6-mer frequency, TF over GST control); with SPIB, 1.19 fold enrichment (6-mer frequency, TF over GST control); with ELK3, 1.19 fold enrichment (6-mer frequency, TF over GST control); with FEV, 1.2 fold enrichment (6-mer frequency, TF over GST control); with ETV5, 1.16 fold enrichment (6-mer frequency, TF over GST control); with SPIC, 1.13 fold enrichment (6-mer frequency, TF over GST control). Further, the binding signal is 1.19 fold enrichment (6-mer frequency, TF over GST control) with ELF4; 1.14 fold enrichment (6-mer frequency, TF over GST control) in the assay with ELK4; 1.28 fold enrichment (6-mer frequency, TF over GST control) with ETV2; 1.32 fold enrichment (6-mer frequency, TF over GST control) with ELF3; 1.23 fold enrichment (6-mer frequency, TF over GST control) with ETV1.

In the case of ATGCGG, the binding signal in the assay with FLI1 is 1.3 fold enrichment (6-mer frequency, TF over GST control); with ELK1, 1.22 fold enrichment (6-mer frequency, TF over GST control); in the assay with GABPA it was 1.2 fold enrichment (6-mer frequency, TF over GST control); with ERG it was 1.22 fold enrichment (6-mer frequency, TF over GST control); in the assay with ELF1, 1.2 fold enrichment (6-mer frequency, TF over GST control); with EHF, 1.31 fold enrichment (6-mer frequency, TF over GST control). Moreover, the binding signal with SPI1 was 1.56 fold enrichment (6-mer frequency, TF over GST control); in the assay with SPIB, 1.32 fold enrichment (6-mer frequency, TF over GST control); with ELK3, 1.23 fold enrichment (6-mer frequency, TF over GST control); with FEV, 1.13 fold enrichment (6-mer frequency, TF over GST control); with ETV5 it was 1.29 fold enrichment (6-mer frequency, TF over GST control); with SPIC, 1.49 fold enrichment (6-mer frequency, TF over GST control). Besides, the binding signal with ELF4 was 1.23 fold enrichment (6-mer frequency, TF over GST control); with ELK4, 1.15 fold enrichment (6-mer frequency, TF over GST control); with ETV2, 1.27 fold enrichment (6-mer frequency, TF over GST control); with ELF3, 1.63 fold enrichment (6-mer frequency, TF over GST control); with ETV1, 1.24 fold enrichment (6-mer frequency, TF over GST control).
